40 compounds from PubChem BioAssay AID493168 (National Center for Advancing Translational Sciences (NCATS), 2011) can be followed below.

Molecules are shown by their SMILES. Inconclusive results are not listed. Entries that show only a call come without a potency. Calls of active or inactive are those of the source. The call rests on the fitted dose curve; in most records, active means well fitted inhibition curve with a large enough effect; inconclusive means small, poorly fitted or top-dose-only effect, or effect the other way; inactive means flat fitted curve, though single readings scatter.
Potency means the concentration at half of the fitted maximal effect.

In this assay the target is Ubiquitin carboxyl-terminal hydrolase 2 (Homo sapiens) (UniProt O75604). Briefly: Confirmation Assay for Inhibitors of Ubiquitin-specific Protease USP2a Using CHOP2 as the Reporter. Further: nearly all actives have a fitted effect of over 55% in size. The settings on record: USP2 core, Ub-CHOP2 coupled reporter fluorescence; series mostly up to 38.3 µM. The gist of the method: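 USP2 core (10 nM final) was preincubated with compound for 30 min at RT in Tris-HCl pH 8.0, CaCl2, beta-mercaptoethanol, CHAPS. Ub-CHOP2 and reporter substrate (25 nM final each) were added, and fluorescence (Ex 485/Em 531 nm) was read after 60 min.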
Sequence of Ubiquitin carboxyl-terminal hydrolase 2 (Homo sapiens) (O75604 whole entry, looked up): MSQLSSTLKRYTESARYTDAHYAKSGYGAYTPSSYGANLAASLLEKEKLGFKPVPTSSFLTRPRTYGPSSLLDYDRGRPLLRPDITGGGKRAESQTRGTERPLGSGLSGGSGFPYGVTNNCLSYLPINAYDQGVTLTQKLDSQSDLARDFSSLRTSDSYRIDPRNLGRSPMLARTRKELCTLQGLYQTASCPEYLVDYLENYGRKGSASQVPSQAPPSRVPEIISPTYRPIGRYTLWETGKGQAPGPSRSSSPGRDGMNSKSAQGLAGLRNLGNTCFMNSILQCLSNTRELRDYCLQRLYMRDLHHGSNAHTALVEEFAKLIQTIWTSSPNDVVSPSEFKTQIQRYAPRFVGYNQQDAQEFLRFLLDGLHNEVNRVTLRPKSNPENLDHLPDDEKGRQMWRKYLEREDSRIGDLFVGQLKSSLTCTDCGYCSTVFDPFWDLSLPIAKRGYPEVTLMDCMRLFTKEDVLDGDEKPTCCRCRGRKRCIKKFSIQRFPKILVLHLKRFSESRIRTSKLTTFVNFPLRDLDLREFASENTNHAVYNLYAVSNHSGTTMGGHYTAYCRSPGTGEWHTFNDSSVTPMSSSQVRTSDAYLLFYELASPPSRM
`CC(C)Oc1ccc(C(=O)Nc2ccc(N3CCCC3)cc2)cc1`: the Potency entry is “inactive”. For the compound `O=C1c2ccccc2CCC12N=NCC2c1ccc(Br)cc1` (stereo not given), the Potency result was “inactive”. For `Cc1ccc(S(=O)(=O)Nc2cc(C)c(O)c(S(=O)(=O)c3ccc(C)cc3)c2)cc1` the value was “inactive”; for `Cc1noc(/C=C/NCc2cccnc2)c1S(=O)(=O)N(C)CC(=O)N1CCc2ccccc21`, “inactive”; for `O=C(CC1Oc2ccccc2NC1=O)NCc1ccc(Cl)cc1` (stereo not given), “inactive”. For `COc1ccc(CNS(=O)(=O)c2ccc(S(=O)(=O)N3CCCCC3)cc2)cc1` the value was “inactive”; for `CC[n+]1c(/C=C/N(C)c2ccccc2)n(-c2ccccc2)c2ccc(-c3nc4ccccc4s3)cc21`, 13.1 µM (active); for `Cc1ccc(CNC(=O)CCNS(=O)(=O)c2ccc(C)cc2)cc1`, “inactive”.

`CCCCNc1nc2ccccc2nc1NS(=O)(=O)c1cccs1`: the Potency result is “inactive”. Under `C=C(C)COc1ccc(-c2[nH]ncc2Oc2ccccc2OCC)c(O)c1` stands “inactive”; under `C[C@H](CO)N1C[C@H](C)[C@@H](CN(C)S(=O)(=O)c2ccc(Cl)cc2)Oc2ccc(NS(=O)(=O)c3ccccc3)cc2CC1=O`, “inactive”. Take `Cc1ccc(NC(=O)CSc2nc(O)cc(=O)n2-c2ccc(C)cc2)cc1`: the Potency entry was “inactive”. For `O=C(Cc1ccc(S(=O)(=O)N2CCOCC2)s1)Nc1nc2c(s1)CCCC2` the value was 14.7 µM (active); for `O=c1oc2c(CN3CCCCC3)c(O)ccc2c2c1CCCCC2`, “inactive”; for `O=C(O)C1CCN1C1CCCCC1` (stereo not given), “inactive”. For `O=C(CSc1nc2ccccc2[nH]1)Nc1ccc2c(c1)OCCO2` the value was “inactive”; for `NS(=O)(=O)c1ccc(N=Nc2c(O)c(C(=O)O)cc3ccccc23)cc1`, 13.1 µM (active). Take `O=C(Nc1ccccc1)c1cc(Cl)nc2ccccc12`: the Potency result is “inactive”.

With `CC(=O)C1=C(O)C(=O)N(c2nnn(C)n2)C1c1cccs1` (stereo not given), the Potency entry is “inactive”.

On to `CC(C)c1ccc(C2=C(O)c3ccccc3C(=O)C2=O)cc1`, for which the Potency entry was “inactive”. For `COc1ccc(NC(=O)CN(Cc2ccccc2)S(C)(=O)=O)cc1` the value was “inactive”. As for `O=C(NCCCN1CCCC1=O)c1cccc(N2CCCC2=O)c1`, the Potency entry was “inactive”. For `Cc1ccc(/C=C2/SC(=S)N(c3ccc(S(=O)(=O)Nc4nccs4)cc3)C2=O)cc1`, the Potency was 6.56 µM (active). Under `Cc1ccc(NC(=O)CSc2nnc(COc3ccc(C#N)cc3)n2-c2ccccc2)cc1C` stands “inactive”; under `COC(=O)C1Sc2[nH]c(=O)sc2C(c2ccc(Cl)cc2)C1C(=O)OC` (stereo not given), “inactive”; under `O=C(O)C1Nc2c(O)cc(Cl)c([N+](=O)[O-])c2C2C=CCC12` (stereo not given), 9.27 µM (active). Under `NC1=NC2(CCC(c3ccccc3)CC2)n2c(nc3ccccc32)N1` (stereo not given) stands “inactive”; under `O=C(COC(=O)c1cccc(S(=O)(=O)N2CCc3ccccc32)c1)NC1CCS(=O)(=O)C1` (stereo not given), “inactive”. For the compound `COc1cc(C2C(C#N)=C(N)Oc3c2ccc2ccccc32)ccc1OCC(=O)Nc1cccc(C)c1` (stereo not given), the Potency result was “inactive”. With `O=C(Nc1cccc(C(F)(F)F)c1)/C(=C\c1ccco1)NC(=O)c1cccs1`, the Potency result is “inactive”.

In the case of `COc1ccc2[nH]c(=O)c(CN(Cc3ccco3)Cc3nnnn3Cc3ccccc3)cc2c1`, the Potency result is “inactive”. Under `COc1ccc(NC(=O)CSc2nc(O)cc(=O)n2-c2ccc(OC)cc2)cc1` stands “inactive”; under `CCOC(=O)C1CCN(C(=O)COC(=O)c2c(C)c(CC)nc3ccccc23)CC1`, “inactive”. As to `Cn1c(SCc2nc3ccccc3s2)nnc1-c1cccs1`, the Potency result was “inactive”. For `Nn1c(Nc2ccccc2)nc2ccccc2c1=O`, the Potency entry was “inactive”.

In the case of `COc1ccc(Cl)cc1S(=O)(=O)Nc1cccc(C(=O)O)c1`, the Potency result was “inactive”. For `CCOC(=O)c1[nH]c2ccc(OC)cc2c1NC(=O)CCN1CCCC(C)C1` (stereo not given) the value was “inactive”.

For the compound `Cc1ccc(SCC(=O)NCC(C)C)cc1`, the Potency result is “inactive”.

As for `CCOC(=O)C1CCN(CC(O)COc2ccc(C(C)(C)C)cc2)CC1` (stereo not given), the Potency entry was “inactive”. With `CCCOc1ccc(-c2nc(C#N)c(N3CCN(CC)CC3)o2)cc1`, the Potency entry is “inactive”.
